What all share (experiment): log2 fold change, soluble protein after heating vs DMSO (PISA); higher = thermal stabilisation; K562 lysate, 10 uM; active = over 0.2 and 3.5 SD of the protein, either way, in both replicates (recomputed)
Compound in one assay: Cc1cn(-c2cc(NC(=O)c3ccc(C)c(Nc4nccc(-c5cccnc5)n4)c3)cc(C(F)(F)F)c2)cn1 [nilotinib]
An outline of the steps: (§1)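 Soluble protein was defined as the supernatant remaining after 21,000xg for 90 min, following pooling of heated aliquots and adjustment to 0.5% NP-40 at 4°C. Before that, crude K562 extract at 1 mg/mL protein in PBS pH 7.4 with 1 mM MgCl2 was treated with 10 μM compound for 30 min and heated for 3 min across 48°C-58°C. Quantification used TMTpro 16plex LC-MS/MS with channel sums equalised, and values are log-two fold changes in thermal stability relative to solvent controls from duplicates.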

Compound in assay [1]: Cc1nc(Nc2n[nH]c3c2CN(C(=O)N[C@H](CN(C)C)c2ccccc2)C3(C)C)c2sccc2n1
In short, it runs like this: as §1

Compound in the next assay: Cc1nc(Nc2ncc(C(=O)Nc3c(C)cccc3Cl)s2)cc(N2CCN(CCO)CC2)n1 [dasatinib]
An outline of the steps: as §1

Compound in assay [2]: Cc1ncc(-c2ccnc(Nc3ccc(S(C)(=O)=O)cc3)n2)n1C(C)C
An outline of the steps: as §1

Compound in assay [3]: Cn1cc(-c2ccc3c(c2)CCN3C(=O)Cc2cccc(C(F)(F)F)c2)c2c(N)ncnc21
In short, it runs like this: as §1

Compound in another assay: Cn1cc(CNCC2CCN(c3ncc(C(=O)NO)cn3)CC2)c2ccccc21 [quisinostat]
An outline of the steps:
as §1

Compound in the next assay: Cn1cncc1[C@@](N)(c1ccc(Cl)cc1)c1ccc2c(c1)c(-c1cccc(Cl)c1)cc(=O)n2C [tipifarnib]
An outline of the steps: as §1

Compound in assay [4]: NC(=O)Nc1cc(-c2cccc(F)c2)sc1C(=O)N[C@H]1CCCNC1
An outline of the steps: as §1

Compound in assay [5]: NC(=O)c1cnc(N[C@@H]2CCCC[C@@H]2N)nc1Nc1cccc(-n2nccn2)c1
An outline of the steps: as §1

Compound in assay [6]: NC1(c2ccc(-c3nc4ccn5c(=O)[nH]nc5c4cc3-c3ccccc3)cc2)CCC1
An outline of the steps:
as §1

Targets with a hit are over-represented here; the source holds about 8,800 in all. About 0.5% of all pairs of compound and target were hits. Unmarked numbers belong to inactive results.

Sequence of UniProt O00425 (O00425 whole entry, looked up): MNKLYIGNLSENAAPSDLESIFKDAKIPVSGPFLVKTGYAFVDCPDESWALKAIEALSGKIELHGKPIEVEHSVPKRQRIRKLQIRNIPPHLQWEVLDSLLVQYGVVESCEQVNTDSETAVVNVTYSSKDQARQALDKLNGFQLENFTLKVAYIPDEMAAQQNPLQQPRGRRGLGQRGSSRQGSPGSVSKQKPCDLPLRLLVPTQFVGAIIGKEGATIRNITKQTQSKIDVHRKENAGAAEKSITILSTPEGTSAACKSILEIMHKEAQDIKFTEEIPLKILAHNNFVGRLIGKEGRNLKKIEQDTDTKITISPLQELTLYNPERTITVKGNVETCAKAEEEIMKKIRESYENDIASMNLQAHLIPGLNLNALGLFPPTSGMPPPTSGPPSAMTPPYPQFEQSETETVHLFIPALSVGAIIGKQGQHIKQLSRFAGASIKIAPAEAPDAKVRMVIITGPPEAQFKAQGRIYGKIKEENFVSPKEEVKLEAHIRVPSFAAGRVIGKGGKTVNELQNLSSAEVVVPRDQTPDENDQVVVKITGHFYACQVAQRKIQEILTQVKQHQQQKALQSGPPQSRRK
Sequence of UniProt P14866 (P14866 whole entry, looked up): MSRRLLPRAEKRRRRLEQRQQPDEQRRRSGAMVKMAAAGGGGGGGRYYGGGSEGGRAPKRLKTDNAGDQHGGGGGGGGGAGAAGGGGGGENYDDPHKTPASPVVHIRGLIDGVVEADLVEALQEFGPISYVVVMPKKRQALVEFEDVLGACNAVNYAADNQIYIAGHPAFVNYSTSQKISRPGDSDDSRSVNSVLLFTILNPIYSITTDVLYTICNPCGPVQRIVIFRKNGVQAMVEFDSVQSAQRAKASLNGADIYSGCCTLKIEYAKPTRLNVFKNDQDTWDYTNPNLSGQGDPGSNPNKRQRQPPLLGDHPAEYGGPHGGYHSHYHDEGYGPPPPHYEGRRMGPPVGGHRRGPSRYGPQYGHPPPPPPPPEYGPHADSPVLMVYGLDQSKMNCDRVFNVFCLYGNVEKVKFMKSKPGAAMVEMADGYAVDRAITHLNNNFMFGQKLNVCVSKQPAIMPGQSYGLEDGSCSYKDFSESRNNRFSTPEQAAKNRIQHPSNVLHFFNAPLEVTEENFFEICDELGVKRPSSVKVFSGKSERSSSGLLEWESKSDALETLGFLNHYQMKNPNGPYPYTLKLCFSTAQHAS
Sequence of UniProt P51617 (P51617 whole entry, looked up): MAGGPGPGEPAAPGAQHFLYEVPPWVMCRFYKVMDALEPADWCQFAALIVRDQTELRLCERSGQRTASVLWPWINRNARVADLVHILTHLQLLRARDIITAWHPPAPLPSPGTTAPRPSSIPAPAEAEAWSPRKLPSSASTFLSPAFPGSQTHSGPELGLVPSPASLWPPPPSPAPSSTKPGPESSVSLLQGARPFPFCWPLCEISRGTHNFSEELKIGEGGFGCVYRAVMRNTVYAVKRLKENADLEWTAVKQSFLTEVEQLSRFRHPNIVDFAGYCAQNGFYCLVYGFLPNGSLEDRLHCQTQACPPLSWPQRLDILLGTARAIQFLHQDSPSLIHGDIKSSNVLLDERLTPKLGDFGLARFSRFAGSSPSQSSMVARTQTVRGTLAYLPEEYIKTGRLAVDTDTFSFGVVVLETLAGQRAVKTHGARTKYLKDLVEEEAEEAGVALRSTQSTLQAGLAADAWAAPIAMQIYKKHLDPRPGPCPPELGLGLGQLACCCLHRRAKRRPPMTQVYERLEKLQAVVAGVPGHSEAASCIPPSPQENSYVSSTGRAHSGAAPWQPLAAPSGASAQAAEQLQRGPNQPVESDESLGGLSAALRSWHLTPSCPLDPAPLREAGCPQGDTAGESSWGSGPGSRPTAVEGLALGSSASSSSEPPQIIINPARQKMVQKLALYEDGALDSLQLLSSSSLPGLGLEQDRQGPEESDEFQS
Sequence of UniProt Q8WVV9 (Q8WVV9 whole entry, looked up): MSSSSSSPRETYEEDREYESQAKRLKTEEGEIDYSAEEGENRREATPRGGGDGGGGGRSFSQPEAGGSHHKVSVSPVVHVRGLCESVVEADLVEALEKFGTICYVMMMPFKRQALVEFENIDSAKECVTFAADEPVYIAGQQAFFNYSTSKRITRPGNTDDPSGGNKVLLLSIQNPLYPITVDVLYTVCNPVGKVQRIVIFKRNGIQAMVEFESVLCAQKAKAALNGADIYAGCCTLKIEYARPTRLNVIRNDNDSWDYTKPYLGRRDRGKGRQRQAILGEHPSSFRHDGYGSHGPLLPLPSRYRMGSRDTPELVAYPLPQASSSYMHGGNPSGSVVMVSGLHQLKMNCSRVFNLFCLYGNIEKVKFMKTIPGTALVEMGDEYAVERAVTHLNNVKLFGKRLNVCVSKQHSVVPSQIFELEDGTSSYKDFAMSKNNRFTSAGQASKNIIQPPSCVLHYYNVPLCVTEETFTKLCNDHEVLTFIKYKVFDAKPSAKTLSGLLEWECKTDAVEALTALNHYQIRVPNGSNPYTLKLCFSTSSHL
Sequence of UniProt P40939 (P40939 whole entry, looked up): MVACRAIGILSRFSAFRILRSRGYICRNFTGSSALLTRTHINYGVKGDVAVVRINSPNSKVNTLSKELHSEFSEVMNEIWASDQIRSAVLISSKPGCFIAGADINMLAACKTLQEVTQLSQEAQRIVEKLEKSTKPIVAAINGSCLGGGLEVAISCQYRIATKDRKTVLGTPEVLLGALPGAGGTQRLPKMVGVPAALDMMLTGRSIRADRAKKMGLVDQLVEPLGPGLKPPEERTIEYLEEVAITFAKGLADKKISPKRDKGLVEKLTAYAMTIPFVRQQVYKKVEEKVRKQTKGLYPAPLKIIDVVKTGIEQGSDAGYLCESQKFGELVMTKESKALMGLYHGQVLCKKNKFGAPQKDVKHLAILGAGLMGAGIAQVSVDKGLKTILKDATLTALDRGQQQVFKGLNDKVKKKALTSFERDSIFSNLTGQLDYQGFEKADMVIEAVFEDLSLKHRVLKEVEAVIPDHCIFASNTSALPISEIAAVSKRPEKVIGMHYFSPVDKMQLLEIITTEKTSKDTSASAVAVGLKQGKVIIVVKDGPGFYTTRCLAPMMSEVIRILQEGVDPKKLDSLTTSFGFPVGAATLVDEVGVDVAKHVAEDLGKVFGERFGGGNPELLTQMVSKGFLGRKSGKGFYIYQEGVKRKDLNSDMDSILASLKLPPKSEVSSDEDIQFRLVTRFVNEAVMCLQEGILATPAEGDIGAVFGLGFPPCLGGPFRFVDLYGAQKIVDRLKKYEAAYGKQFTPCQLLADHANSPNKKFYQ
Sequence of UniProt Q9BVP2 (Q9BVP2 whole entry, looked up): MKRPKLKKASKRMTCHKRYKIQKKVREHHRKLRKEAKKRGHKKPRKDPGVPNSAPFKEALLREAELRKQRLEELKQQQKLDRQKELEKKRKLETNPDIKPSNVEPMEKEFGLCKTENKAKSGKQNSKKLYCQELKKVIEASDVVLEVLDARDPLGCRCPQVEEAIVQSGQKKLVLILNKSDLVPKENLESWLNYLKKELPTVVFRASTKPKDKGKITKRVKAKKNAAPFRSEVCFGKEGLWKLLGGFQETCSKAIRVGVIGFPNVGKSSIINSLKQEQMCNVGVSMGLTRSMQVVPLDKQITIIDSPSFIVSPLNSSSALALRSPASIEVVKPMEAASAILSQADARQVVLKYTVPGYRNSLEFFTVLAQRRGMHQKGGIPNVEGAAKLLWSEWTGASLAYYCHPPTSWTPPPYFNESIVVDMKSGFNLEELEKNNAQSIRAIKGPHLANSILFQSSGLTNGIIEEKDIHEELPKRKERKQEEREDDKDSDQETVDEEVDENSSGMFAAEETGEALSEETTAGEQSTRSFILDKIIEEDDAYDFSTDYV
Sequence of UniProt Q6AI08 (Q6AI08 whole entry, looked up): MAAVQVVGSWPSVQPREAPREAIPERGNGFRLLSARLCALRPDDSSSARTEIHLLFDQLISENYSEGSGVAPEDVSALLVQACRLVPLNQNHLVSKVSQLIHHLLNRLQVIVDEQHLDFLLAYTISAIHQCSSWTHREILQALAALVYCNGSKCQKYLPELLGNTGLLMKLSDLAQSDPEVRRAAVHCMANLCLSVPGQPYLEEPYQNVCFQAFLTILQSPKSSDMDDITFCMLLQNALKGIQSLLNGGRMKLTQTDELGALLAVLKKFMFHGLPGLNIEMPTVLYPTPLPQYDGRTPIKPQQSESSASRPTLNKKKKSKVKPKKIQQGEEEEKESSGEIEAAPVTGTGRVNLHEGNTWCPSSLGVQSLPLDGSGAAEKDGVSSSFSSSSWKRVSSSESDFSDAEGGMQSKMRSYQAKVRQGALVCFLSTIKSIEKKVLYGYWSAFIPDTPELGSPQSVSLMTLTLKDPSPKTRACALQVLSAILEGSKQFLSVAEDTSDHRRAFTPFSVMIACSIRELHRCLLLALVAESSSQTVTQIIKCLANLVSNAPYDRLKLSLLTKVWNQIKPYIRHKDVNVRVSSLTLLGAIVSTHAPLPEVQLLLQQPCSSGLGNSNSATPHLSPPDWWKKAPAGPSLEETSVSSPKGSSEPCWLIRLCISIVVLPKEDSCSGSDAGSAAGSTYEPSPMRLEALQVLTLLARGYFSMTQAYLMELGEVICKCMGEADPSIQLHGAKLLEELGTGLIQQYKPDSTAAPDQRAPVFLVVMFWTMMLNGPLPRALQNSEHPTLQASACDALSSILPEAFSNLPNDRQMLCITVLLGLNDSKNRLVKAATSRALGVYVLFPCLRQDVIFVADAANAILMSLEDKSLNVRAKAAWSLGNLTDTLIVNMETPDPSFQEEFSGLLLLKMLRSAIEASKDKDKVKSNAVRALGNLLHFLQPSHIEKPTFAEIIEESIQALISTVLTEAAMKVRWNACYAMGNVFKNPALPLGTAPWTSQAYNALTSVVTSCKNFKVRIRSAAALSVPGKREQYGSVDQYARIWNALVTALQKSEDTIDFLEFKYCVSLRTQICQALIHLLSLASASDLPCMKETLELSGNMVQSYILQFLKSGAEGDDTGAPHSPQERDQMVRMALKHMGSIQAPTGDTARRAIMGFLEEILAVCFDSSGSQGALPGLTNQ
Sequence of UniProt P17096 (P17096 whole entry, looked up): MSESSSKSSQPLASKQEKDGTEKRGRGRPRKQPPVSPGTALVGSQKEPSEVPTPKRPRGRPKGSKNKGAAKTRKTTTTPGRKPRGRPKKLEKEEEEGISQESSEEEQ

For IRAK1 (UniProt P51617), the log2 fold change was -0.036 in the assay with nilotinib; 0.011 in assay [1]; 0.051 with dasatinib; 0.112 in [2]; 0.131 in assay [3]; -0.145 with quisinostat. Besides, the log2 fold change with tipifarnib is 0.016; in [4] it was 0.373 (active); in assay [5] it was 0.005; in assay [6], -0.005.

As to GPN2 (UniProt Q9H9Y4), the log2 fold change was -0.065 with nilotinib; 0.046 in assay [1]; 0.062 in the assay with dasatinib; -0.009 in [2]; -0.046 in assay [3]; -0.022 with quisinostat. Besides, the log2 fold change was 0.013 with tipifarnib, -0.008 in [4], 0.01 in assay [5] and -0.034 in [6].

Regarding GSTCD (UniProt Q8NEC7), the log2 fold change with nilotinib was 0.039; in assay [1], -0.04; with dasatinib it was -0.003; in assay [2] it was -0.005; in [3], -0.098; with quisinostat, -0.053. Further, the log2 fold change with tipifarnib was 0.01; in [4] it was 0.08; in assay [5], -0.014; in assay [6], -0.008.

As to IMPDH2 (UniProt H0Y4R1), the log2 fold change is 0.106 in the assay with nilotinib; -0.012 in assay [1]; 0.004 with dasatinib; 0.014 in assay [2]; -0.066 in [3]; -0.153 with quisinostat. Also, the log2 fold change was -0.09 with tipifarnib, 0.02 in assay [4] and -0.01 in assay [5].

Consider HADHA (UniProt P40939), for which the log2 fold change in the assay with nilotinib is 0.051; in assay [1] it was -0.024; in the assay with dasatinib, -0.036; in assay [2], 0.002; in [3], 0.03; with quisinostat, -0.082. In addition, the log2 fold change with tipifarnib was 0.025; in [4], -0.077; in assay [5] it was -0.071; in assay [6] it was 0.078.

Take HEATR6 (UniProt Q6AI08): the log2 fold change with nilotinib is -0.085; in assay [1], 0.022; with dasatinib, -0.019; in [2] it was 0.022; in [3], 0; in the assay with quisinostat, -0.008. In addition, the log2 fold change with tipifarnib is -0.06; in [4], 0.055; in assay [5], 0.041; in assay [6], 0.026.

H4C1 (UniProt P62805): the log2 fold change was 0.051 in the assay with nilotinib; -0.027 in [1]; -0.063 in the assay with dasatinib; -0.033 in assay [2]; 0.048 in assay [3]; 0.137 in the assay with quisinostat. For the same target, the log2 fold change with tipifarnib is 0; in [4] it was -0.032; in assay [5], 0.01; in assay [6], 0.015.

Take HNRNPLL (UniProt Q8WVV9): the log2 fold change was -0.031 with nilotinib; 0.009 in assay [1]; -0.019 in the assay with dasatinib; 0.008 in assay [2]; -0.001 in assay [3]; -0.063 in the assay with quisinostat. For the same target, the log2 fold change is -0.008 in the assay with tipifarnib, 0.001 in assay [4], 0.015 in assay [5] and -0.013 in assay [6].

Consider HIST2H2AA3 (UniProt Q6FI13), for which the log2 fold change in the assay with nilotinib is 0.135; in [1], -0.098; in the assay with dasatinib, 0.081; in [2] it was 0.035; in [3] it was -0.041; with quisinostat, 0.064. Also, the log2 fold change with tipifarnib was 0.058; in assay [4] it was 0.076; in assay [5] it was 0.01; in assay [6], 0.048.

HSPA8 (UniProt E9PK54): the log2 fold change with nilotinib is 0.023; in [1] it was -0.053; with dasatinib, -0.024; in assay [2], -0.021; in [3], -0.032; with quisinostat it was -0.093. The log2 fold change with tipifarnib was -0.01; in [4] it was 0.113; in [5], -0.033; in [6] it was 0.004.

For the target HNRNPM (UniProt P52272), the log2 fold change with nilotinib was 0.022; in assay [1] it was -0.043; in the assay with dasatinib, -0.109; in assay [2] it was -0.05; in assay [3], 0.01; with quisinostat it was 0.055. In addition, the log2 fold change with tipifarnib is -0.112; in [4] it was 0.054; in [5] it was -0.002; in assay [6], 0.053.

In the case of HMGA1 isoform 2 (UniProt P17096), the log2 fold change with nilotinib is 0.209; in assay [1], 0.014; with dasatinib it was 0.091; in [2] it was 0.395; in assay [3], -0.099; with quisinostat, 0.289. Moreover, the log2 fold change was 0.168 with tipifarnib, -0.018 in [4], -0.064 in assay [5] and -0.101 in [6].

Regarding IGF2BP3 (UniProt O00425), the log2 fold change with nilotinib was -0.046; in assay [1], 0.008; with dasatinib, -0.035; in assay [2] it was 0.006; in assay [3] it was 0.063; with quisinostat it was -0.045. For the same target, the log2 fold change with tipifarnib is 0.008; in assay [4] it was 0.039; in assay [5], 0.013; in [6] it was -0.027.

Regarding HNRNPL (UniProt P14866), the log2 fold change is -0.011 with nilotinib; -0.015 in [1]; -0.036 with dasatinib; 0.013 in assay [2]; 0.068 in assay [3]; -0.07 with quisinostat. Besides, the log2 fold change in the assay with tipifarnib was 0.012; in assay [4], 0.042; in assay [5], -0.001; in [6], 0.022.

With GNL3 (UniProt Q9BVP2), the log2 fold change in the assay with nilotinib was 0.008; in [1], -0.022; with dasatinib, -0.005; in [2], 0.029; in assay [3], -0.003; with quisinostat it was -0.164. Also, the log2 fold change with tipifarnib was 0.013; in assay [4] it was 0.038; in assay [5], 0.022; in assay [6], -0.031.

(Values after the supplement of paper PMC10849652.)
